Bioassay records (PubChem)
Rows were chosen to be rich in hits. Some 22% of all compounds tested hit in one or more screens of this group.
Cycloheximide cs = affects cycloheximide protein synthesis inhibition readout, counter-screen | cell reporter, cycloheximide protein synthesis inhibition counterscreen | max response, % | 12% of 300,000 active; in the data active means max response mostly above about 13%, no sharp cut-off; inactive means mostly below about 14%; further: read at 38.3 µM for the half of the compounds with a filed dose; 0% is about no effect
Shiga inhibitor = inhibitors of Shiga toxin in Vero cells | AID 2315 | Vero cells, Shiga toxin protein synthesis inhibition reporter | inhibition, % at 38.7 µM | 9.2% of 290,000 active; in the data active means inhibition mostly above about 28%, no sharp cut-off; inactive means mostly below about 43%; further: 0% is about no effect
Pf growth 48h = P. falciparum growth inhibition at 48 hours (one generation); AID 504832; P. falciparum luciferase growth in erythrocytes, 48 h; Potency, µM (highest dose often 28.7 µM), inactives show top-dose activity change, negative = inhibition, usual class: inhibitors; 5.9% of 310,000 active; further: potency means the concentration at half of the fitted maximal effect; on the % scale 0 is the no-effect control and ±100 the full control effect
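In quantitative HTS format, infected erythrocytes bearing luciferase-reporter parasites were treated for a single generation at 37 C. Luminescence after adding detection reagent served as the growth measure.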
Pf growth 96h = P. falciparum growth inhibition at 96 hours. 6.9% of 320,000 active. P. falciparum luciferase reporter growth, 96 h. Potency, µM (top dose mostly 28.7 µM), without a hit: top-dose activity change, negative = inhibition, hits mostly inhibitors; further: potency means the concentration at half of the fitted maximal effect; on the % scale 0 is the no-effect control and ±100 the full control effect
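Parasite growth measured via integrated firefly luciferase reporter in P. falciparum. Infected erythrocytes at 2% hematocrit, 0.05% parasitemia final were treated 96 hours at 37 C under 5% CO2, and luminescence was read.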
LmPK inhibitor = inhibitors of Leishmania mexicana pyruvate kinase; Q27686; purified LmPK, Kinase-Glo ATP luminescence, 1 h; Potency, µM (top dose mostly 57.5 µM), without a hit: at the highest dose activity change, negative = inhibition, hits mostly inhibitors; 0.37% of 290,000 active; AID 1721; further: potency means the concentration at half of the fitted maximal effect; on the % scale 0 is the no-effect control and ±100 the full control effect
Target sequence (Q27686 whole entry, looked up): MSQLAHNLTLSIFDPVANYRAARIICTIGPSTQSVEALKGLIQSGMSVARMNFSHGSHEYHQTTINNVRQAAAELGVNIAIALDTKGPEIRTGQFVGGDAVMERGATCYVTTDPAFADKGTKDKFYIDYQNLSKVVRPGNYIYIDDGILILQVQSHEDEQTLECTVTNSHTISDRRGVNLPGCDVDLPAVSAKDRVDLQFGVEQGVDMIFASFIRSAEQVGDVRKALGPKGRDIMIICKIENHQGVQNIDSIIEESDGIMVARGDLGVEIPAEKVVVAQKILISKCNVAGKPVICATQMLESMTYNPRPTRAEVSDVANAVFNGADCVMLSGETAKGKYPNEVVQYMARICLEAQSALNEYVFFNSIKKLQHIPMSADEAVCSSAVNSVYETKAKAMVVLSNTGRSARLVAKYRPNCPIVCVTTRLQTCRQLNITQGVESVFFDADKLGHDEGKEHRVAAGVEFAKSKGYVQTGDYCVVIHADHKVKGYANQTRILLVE
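Screened at intermediate enzyme activity to detect both inhibitors and activators: LmPK at 0.1 nM, with a 0.5 nM enzyme column as activation reference. PEP 0.5 mM, ADP 0.1 mM; ATP detected by luminescence after 1 h.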
Numbers without * were called inactive; [ ] = another dose, or the depositor's remark. Unless noted, the call rests on the fitted dose curve; in most records, active means well fitted inhibition curve with a large enough effect; inconclusive means small, poorly fitted or top-dose-only effect, or another doubt; inactive means no such curve, though single readings can be large or run the other way.

COc1ccc(OC)c(NC(=O)c2cc(-c3cc(C)ccc3O)n[nH]2)c1 was read as Cycloheximide cs -1.6, Shiga inhibitor 36.1, Pf growth 48h inconclusive, Pf growth 96h 6.57µM* and LmPK inhibitor 4.7%.
Screening O=C(CN(C(=O)c1csnn1)c1cccc(F)c1)NCc1ccc2c(c1)OCO2 returned Cycloheximide cs -2.4, Shiga inhibitor -3.1, Pf growth 48h 13.8%, Pf growth 96h -6.7% and LmPK inhibitor -20.2%.
`CC(=O)c1ccccc1OCCOc1ccccc1C(C)=O` gave Cycloheximide cs 1.6, Shiga inhibitor -2.4, Pf growth 48h inconclusive, Pf growth 96h inconclusive and LmPK inhibitor -3.8%.
`CC(=O)c1cccc(NC(=O)C2C3C=CC(C4CC34)C2C(=O)O)c1` (stereo not drawn) gave Cycloheximide cs 3.8, Shiga inhibitor -6.5, Pf growth 48h 14.0%, Pf growth 96h 13.3% and LmPK inhibitor -3.9%.
For COc1ccc(CC(NC(C)=O)C(=O)NC2CCN(S(=O)(=O)c3ccccc3)CC2)cc1OC (stereo not drawn) the results were Cycloheximide cs -4.0, Shiga inhibitor 16.4, Pf growth 48h 1.2%, Pf growth 96h 5.22µM* and LmPK inhibitor -0.9%.
COc1ccccc1NC(=O)N1CCC(c2nnc(SCC(N)=O)n2C)CC1 was read as Cycloheximide cs 12.6, Shiga inhibitor -5.5, Pf growth 48h 27.4%, Pf growth 96h -18.9% and LmPK inhibitor 3.9%.
For O=C(O)CSc1cc(NS(=O)(=O)c2ccc(Br)cc2)c2ccccc2c1O the results were Cycloheximide cs 8.7, Shiga inhibitor 29.2, Pf growth 96h -3.7% and LmPK inhibitor 3.55µM*.
Cc1ccc(NC(=O)C2CCCN(C(=O)c3ccc(Cl)cc3)C2)c(C)c1 (stereo not drawn) was read as Cycloheximide cs 15.2, Shiga inhibitor 25.2, Pf growth 48h 31.1%, Pf growth 96h -25.0% and LmPK inhibitor 0.3%.
`COc1ccc(N2CCN(C(=O)c3cccc(NC(=O)c4ccco4)c3)CC2)cc1` gave Cycloheximide cs -1.7, Shiga inhibitor -17.2, Pf growth 48h -9.8%, Pf growth 96h 97.7% and LmPK inhibitor -7.0%.
For COc1ccc(C(CNC(=O)CNC(=O)c2cccc(Cl)c2)N2CCCC2)cc1 (stereo not drawn) the results were Pf growth 48h -10.9% and Pf growth 96h inconclusive.
COc1ccc(-c2csc3nc(C)nc(N4CCN(c5ccc(C(C)=O)cc5)CC4)c23)cc1OC was read as Cycloheximide cs 31.1*, Shiga inhibitor 65.2*, Pf growth 48h inconclusive, Pf growth 96h inconclusive and LmPK inhibitor 14.9%.
Screening COc1cc(Br)cc(CN2CCN(C/C=C/c3ccccc3)CC2)c1O returned Cycloheximide cs -1.0, Shiga inhibitor 22.6, Pf growth 48h inconclusive, Pf growth 96h 9.6% and LmPK inhibitor 2.8%.
For CCCC(=O)Nc1ccc(-c2nc3cc(C)ccc3o2)cc1 the results were Cycloheximide cs 31.4*, Shiga inhibitor 70.3*, Pf growth 48h 57.2% and LmPK inhibitor -3.1%.
Cc1ccc(-n2c(Cc3ccccc3)n[nH]c2=S)c(C)c1 was read as Cycloheximide cs -1.1, Shiga inhibitor -5.4, Pf growth 48h 0.2%, Pf growth 96h -5.4% and LmPK inhibitor -12.3%.
Screening COc1ccc(/C=N/Nc2nccnc2Cl)c(OC)c1 returned Cycloheximide cs 29.2*, Shiga inhibitor 78.1*, Pf growth 48h -12.3%, Pf growth 96h 7.7% and LmPK inhibitor 10µM*.
For CC1CCN(CCNC(=S)Nc2ccc(Cl)cc2)CC1 the results were Cycloheximide cs 10.4, Shiga inhibitor -4.4, Pf growth 48h inconclusive, Pf growth 96h inconclusive and LmPK inhibitor 0.3%.
For O=[N+]([O-])/C(C(Cl)=C(Cl)Cl)=C(/NC1CC1)Sc1ccccc1 the results were Cycloheximide cs 7.0, Shiga inhibitor 2.4, Pf growth 48h -0.5%, Pf growth 96h inconclusive and LmPK inhibitor -0.5%.
Screening O=[N+]([O-])c1ccc(COc2cccnc2)cc1 returned Cycloheximide cs 40.9*, Shiga inhibitor 55.5*, Pf growth 48h 40.7%, Pf growth 96h inconclusive and LmPK inhibitor 6.7%.
CCCCCCCC/C=C\CCCCCCCC(=O)NCCc1ccc(O)c(O)c1 was read as Pf growth 48h 10.4µM* and Pf growth 96h inconclusive.
O=C(CNc1cc(S(=O)(=O)N2CCCC2)ccc1OCC(F)(F)F)Nc1cc(Cl)cc(Cl)c1 was read as Cycloheximide cs -0.9, Shiga inhibitor -6.9, Pf growth 48h 5.9%, Pf growth 96h 1.7% and LmPK inhibitor 1.7%.
Screening CCn1ncc([N+](=O)[O-])c1C(=O)Nc1ccc(C(=O)N2CCCCC2)cc1 returned Cycloheximide cs -3.8, Shiga inhibitor -5.9, Pf growth 48h -0.7%, Pf growth 96h -27.1% and LmPK inhibitor 3.7%.
For CCn1nc(C)c(CNC(=O)CCc2nnc(-c3ccc(C(C)=O)s3)o2)c1C the results were Cycloheximide cs -2.7, Shiga inhibitor 19.4, Pf growth 48h -23.9%, Pf growth 96h -7.6% and LmPK inhibitor 1.8%.
For Cc1ccccc1NC(=O)CCC(=O)N/N=C/c1ccncc1 the results were Cycloheximide cs -5.2, Shiga inhibitor -27.7, Pf growth 48h inconclusive, Pf growth 96h 0.0% and LmPK inhibitor 0.7%.
CCN(CC)C(=O)c1sc(NC(=O)C(Sc2ccccc2)c2ccccc2)c(C(=O)OC(C)C)c1C (stereo not drawn) was read as Cycloheximide cs 17.2, Shiga inhibitor -10.8, Pf growth 96h 0.415µM* and LmPK inhibitor -3.6%.
CCN1CCN(C(=O)CNC(=O)c2nn(-c3ccc(OC)cc3)c(=O)c3ccccc23)CC1 was read as Cycloheximide cs 10.1, Shiga inhibitor 22.2, Pf growth 48h 26.5%, Pf growth 96h 1.47µM* and LmPK inhibitor 0.9%.
C[C@]12C(=O)N(c3cccc(F)c3)C(=O)N1[C@@H]1c3ccccc3OC[C@@H]1[C@H]2c1ccccc1 was read as Cycloheximide cs 0.2, Shiga inhibitor -7.7, Pf growth 48h inconclusive, Pf growth 96h 8.28µM* and LmPK inhibitor 0.8%.
`CCc1c(C)sc2nc3c(C(=O)N4CCOCC4)cc(C(=O)c4cc(F)ccc4O)cn3c(=O)c12` gave Cycloheximide cs 4.5, Shiga inhibitor 11.9, Pf growth 48h inconclusive, Pf growth 96h 2.08µM* and LmPK inhibitor 4.9%.
Screening CC(=O)c1c(C)[nH]c(C(=O)OCc2cccc(C)c2)c1C returned Cycloheximide cs 35.7*, Shiga inhibitor 94.5*, Pf growth 48h 46.4%, Pf growth 96h 103.4% and LmPK inhibitor -2.5%.
Screening O=C(CSc1nc(=O)n2ccccc2n1)N1CCCCCC1 returned Pf growth 48h -21.0% and Pf growth 96h 2.6%.
